Results filed as inconclusive are left out. Active and inactive are the calls of the source. The call rests on the fitted dose curve; in most records, active means well fitted cell-killing curve with a large enough effect; inconclusive means small, poorly fitted or top-dose-only effect; inactive means no such curve, though single readings can be large or run the other way.
Potency means the concentration at half of the fitted maximal effect.

The assay can be described thus: Quantitative High-Throughput drug screen in 47 multiple myeloma cell lines against the NCATS MIPE library collection: NCIH929_DSMZ cell viability assay (AID 1918978). Further: nearly all actives have a fitted effect of over 35% in size. The conditions noted are these: NCI-H929 myeloma viability, CellTiter-Glo ATP, 48 h; series mostly up to 45.8 µM; viability, % of control: at the top concentration. An outline of the steps: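 qHTS format: cells plated (500/well), pin-dosed with MIPE 4.0 compounds, kept 48 h at 37 °C. Readout was CellTiter-Glo luminescence, median RLU.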
`CCCCc1oc2ccccc2c1C(=O)c1cc(I)c(OCCN(CC)CC)c(I)c1`: the Potency was 23.5 µM (active).
As to `CCOC(=O)c1ncn2c1CN(C)C(=O)c1cc(F)ccc1-2`, the “viability, % of control” value was 109% (inactive).
Consider `CCCNCC(O)COc1ccccc1C(=O)CCc1ccccc1` (stereo not given), for which the “viability, % of control” value is 91% (inactive).
As for `CC(C)(Oc1ccc(C2CC2(Cl)Cl)cc1)C(=O)O` (stereo not given), the “viability, % of control” value was 105% [at 92.2 µM] (inactive).
Regarding `COc1cc2nc(N3CCN(C(=O)C4COc5ccccc5O4)CC3)nc(N)c2cc1OC` (stereo not given), the Potency was 23.5 µM (active).
For `CN1C(C(=O)Nc2ccccn2)=C(O)c2ccccc2S1(=O)=O`, the “viability, % of control” value is 110% (inactive).
As to `NCCc1cnc[nH]1`, the “viability, % of control” value is 134% (inactive).
Take `Cn1c(=O)c2c(ncn2C)n(C)c1=O`: the “viability, % of control” value is 115% (inactive).
Turning to `CN(Cc1cnc2nc(N)nc(N)c2n1)c1ccc(C(=O)N[C@@H](CCC(=O)O)C(=O)O)cc1`, the Potency is 2.35 µM (active).
In the case of `CCC1(C)CC(=O)NC1=O` (stereo not given), the “viability, % of control” value was 106% (inactive).
As to `Cc1cn([C@H]2C[C@H](N=[N+]=[N-])[C@@H](CO)O2)c(=O)[nH]c1=O`, the Potency was 23.5 µM (active).
On to `Cc1cnc(C(=O)NCCc2ccc(S(=O)(=O)NC(=O)NC3CCCCC3)cc2)cn1`, for which the “viability, % of control” value was 94.5% (inactive).
Still for that read-out and setting: then `Cc1ccc(C(=O)Nc2ccc(S(=O)(=O)O)c3cc(S(=O)(=O)O)cc(S(=O)(=O)O)c23)cc1NC(=O)c1cccc(NC(=O)Nc2cccc(C(=O)Nc3cc(C(=O)Nc4ccc(S(=O)(=O)O)c5cc(S(=O)(=O)O)cc(S(=O)(=O)O)c45)ccc3C)c2)c1`, with 97% (inactive).
Turning to `CC(C)C(=O)Nc1ccc([N+](=O)[O-])c(C(F)(F)F)c1`, the Potency is 1.87 µM (active).
Same read-out and setting: then `COC(=O)Nc1nc2ccc(C(=O)c3cccs3)cc2[nH]1`, with 0.296 µM (active).

(Values after PubChem BioAssay (NCATS).)
